Rows were chosen to be rich in hits. Some 4.7% of all compounds tested hit in one or more screens of this group.
TRHR PAM: qHTS for Small Molecule Agonists and Allosteric Enhancers of Human TRH Receptor: Primary Screen for Enhancers; Thyrotropin-releasing hormone receptor (Homo sapiens), P34981; TRHR cells, fluo-8 calcium fluorescence, EC20 TRH enhancement; enhancement, % at 2 µM; actives 0.66% (n = 360,000); in the data active = enhancement above about 30%; note: 0% is about no effect
Target sequence (P34981 whole entry, looked up): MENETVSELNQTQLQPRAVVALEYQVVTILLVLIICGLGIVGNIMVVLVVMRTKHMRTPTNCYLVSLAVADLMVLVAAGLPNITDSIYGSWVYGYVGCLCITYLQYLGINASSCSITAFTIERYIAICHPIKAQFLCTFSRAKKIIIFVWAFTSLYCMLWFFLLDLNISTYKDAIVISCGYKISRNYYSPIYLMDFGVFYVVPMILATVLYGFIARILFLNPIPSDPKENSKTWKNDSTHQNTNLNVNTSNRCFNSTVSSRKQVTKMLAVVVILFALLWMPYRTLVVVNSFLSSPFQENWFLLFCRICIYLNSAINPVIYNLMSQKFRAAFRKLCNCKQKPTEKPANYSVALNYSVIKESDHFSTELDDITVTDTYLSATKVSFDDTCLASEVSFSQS
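TRHR-expressing cells loaded with fluo-8 calcium dye were read kinetically (ex 480/em 530) during compound addition, then stimulated with an EC20 of TRH (10 nM final). Enhancement of the Gq-mediated intracellular calcium response was scored.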
D1 antag: Antagonist of Human D 1 Dopamine Receptor: qHTS; D(1A) dopamine receptor (Homo sapiens), P21728; HEK293 TREx D1 cells, calcium flux, dopamine EC80; hits give low values; activity change, negative = inhibition, % at 10 µM; actives 3.2% (n = 360,000); in the data active = activity change below about -30%; note: % is set by controls: 0 for no effect and ±100 for the full control effect
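Inducible Hek293 Trex D1 cells (tetracycline, overnight, 30 C). Calcium dye 30–90 min RT. Antagonist mode: EC80 dopamine added after 180 s compound read.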
D1 ag: Allosteric Agonists of the Human D1 Dopamine Receptor: qHTS; D(1A) dopamine receptor (Homo sapiens), P21728; HEK293 T-REx D1 cells, calcium flux, agonist mode; activation, % at 2 µM; actives 1% (n = 360,000); AID 504660, 2011; note: 0% is about no effect
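Tetracycline-induced HEK293 TREx D1 cells, force-coupled to calcium signalling, were dye-loaded with a no-wash calcium kit. Compound was pin-added after a 10 s baseline. Fluorescence was read kinetically at 1 cycle/s for 180 s, with calcium rises flagged as agonism.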
D1 potentiator: Potentiators of Human D1 Dopamine Receptor: qHTS. HEK293 TREx D1 cells, calcium flux, dopamine EC20 potentiation. potentiation, % at 10 µM. AID 504651, 2011. actives 0.036% (n = 360,000); in the data active = potentiation above about 30%; note: 0% is about no effect
TRHR agonist: qHTS for Small Molecule Agonists and Allosteric Enhancers of Human TRH Receptor: Primary Screen for Agonists | activation, % at 2 µM | actives 0.18% (n = 360,000) | AID 493084, 2011 | TRHR cells, calcium flux fluo-8, FDSS agonist mode; note: 0% is about no effect
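Agonist-mode FDSS calcium read (Ex 480/Em 530, 1 s cycles) in 1536-well TRHR cells with fluo-8 dye, after 10-cycle baseline and 23 nL compound addition; TRH at EC20 (10 nM final) added afterwards for the enhancer phase.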
Numbers without * were called inactive; · = no result shown. Cut-off read from the data, not from the text of the source, unless noted: active = activation above about 30%; inactive = the rest.

SMILES	TRHR PAM	D1 antag	D1 ag	D1 potentiator	TRHR agonist
C=CCN(c1ccccc1)S(=O)(=O)c1cccc(C(=O)OCC(=O)NCCOC)c1	9	8	1	0	0
COc1cc2oc(=O)c(CC(=O)N3CCCCC3)c(C)c2cc1Cl	4	0	0	0	0
COc1ccc2[nH]cc(C(=O)CN3CCN(C/C=C/c4ccccc4)CC3)c2c1	8	-3	86*	-2	0
CC(=O)Nc1ccc(S(=O)(=O)Nc2ccccc2N2CCOCC2)cc1	34*	-22	3	1	0
CC(C)(Oc1ccc(Cl)cc1)C(=O)Nc1nc2ccc(S(C)(=O)=O)cc2s1	9	15	6	2	0
Cc1cc(Cl)c(S(=O)(=O)N2CCCC2)cc1OCC(=O)NC1CCCCC1	-7	-13	5	-1	0
CCOC(=O)c1cc(S(=O)(=O)NCc2ccc(Cl)cc2)[nH]n1	-5	-32*	2	-1	0
Cn1c2ccccc2c(=O)c2c(=O)n(C3CCCCCC3)c(C3CCCCC3)nc21	-7	-27	121*	5	29
CC1(C(=O)CSc2ncn[nH]2)CCC(=O)O1 (stereo not given)	1	-43*	2	22	0
Cc1cccc(N2CCN(S(=O)(=O)c3ccc4c(c3)NC(=O)C(C)S4)CC2)c1C (stereo not given)	0	16	5	1	0
COc1ccc(/C=C2\C(=O)NC(=S)N2C(=O)c2ccc(F)cc2)cc1	-1	11	112*	-6	24
O=C1CCCC2=C1C(c1ccco1)Nc1ccc3ccccc3c12 (stereo not given)	25	-36*	8	-18	0
CCCCn1c(=N)n(CC(=O)c2ccc(Br)s2)c2ccccc21	3	20	44*	-3	2
OC1CCN(Cc2cn(Cc3ccccc3)nc2-c2cc3ccccc3o2)CC1	6	-31*	25	-6	5
O=C(O)c1ccc(/C=N/NC(=O)C(O)(c2ccccc2)c2ccccc2)cc1	15	-32*	9	0	0
O=C(NCCCN1CCCC1=O)c1cccc(NS(=O)(=O)c2ccccc2)c1	3	7	3	3	0
CCc1ccccc1N(C)C(=O)c1cn(CC(C)C)c(=O)c2cc(OC)c(OC)cc12	-4	0	3	0	0
Cc1ccc(C(=O)NCC(=O)NCC(=O)OCC(=O)c2ccc(F)cc2)cc1	-1	-52*	2	-3	-1
Cc1cc(C)c2c(=O)c3c(oc2c1)C(=O)N(Cc1ccc(F)cc1)C3c1cccc(O)c1 (stereo not given)	-1	-2	-2	3	0
COc1ccc(C(=O)Nc2nnc(SCc3cc(=O)n4cccc(C)c4n3)s2)cc1	-2	-22	5	2	0
CCCCN(CC)C(=O)CCNS(=O)(=O)c1ccc2c(c1)c(=O)n(C)c(=O)n2C	0	3	0	-3	-1
Nc1c(-c2nc(-c3ccc(Cl)cc3)cs2)c2ccccn2c1C(=O)c1ccc2c(c1)OCO2	2	14	1	3	1
Cc1ccc2cc(NC(=O)c3ccc(C(C)(C)C)cc3)ccc2n1	3	-15	0	1	-1
CC(=O)NC(c1ccc([N+](=O)[O-])cc1)c1c(O)ccc2ccccc12 (stereo not given)	-4	-24	16	-8	0
CC(NC(=O)c1ccc(Br)cc1Br)c1ccccc1 (stereo not given)	10	0	10	1	-2
CCc1ccc(C(=O)c2cn(CC(=O)Nc3ccc4c(c3)OCO4)c3ccc(OC)cc3c2=O)cc1	2	-2	2	-1	0
O=C(Nc1cccc(C(F)(F)F)c1)Nc1ccc2snnc2c1	6	-69*	37*	-3	3
Cc1cc(Cl)ccc1OCC(=O)Nc1ccccc1N1CCOCC1	10	25	-1	6	0
CCOc1ccc(CN(C)C(=O)c2cccc(S(=O)(=O)N3CCCC3)c2)cc1OC	2	-7	5	-12	-3
